ATXN2 expr inh = Primary qHTS for Inhibitors of ATXN expression; HEK-293 ATXN2-luciferase reporter, luminescence, 24 h; Potency, µM (highest dose often 57 µM), hits mostly inhibitors; hit rate 0.72% among 360,000; AID 1745845, 2022; also: nearly all actives have a fitted effect of over 55% in size
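ATXN2-luciferase reporter cells (luciferase flanked by upstream and downstream ATXN2 gene portions) were treated 24 h at 37 °C with compounds at up to 57 uM. SteadyGlo luminescence gave expression; GF-AFC fluorescence gave viability.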
DT40 TDP1 CPT = qHTS for Inhibitors of human tyrosyl-DNA phosphodiesterase 1 (TDP1): qHTS in cells in presence of CPT. chicken DT40 Tdp1-/-;hTDP1 cells + 20 nM CPT, ATP luminescence, 48 h. Potency, µM (highest dose often 46.2 µM), usual class: inhibitors. hit rate 12% among 420,000. AID 686979, 2013; also: nearly all actives have a fitted effect of over 55% in size
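Chicken DT40 Tdp1-/- cells complemented with human TDP1, 400 cells/well, exposed to compounds plus 20 nM camptothecin for at least 48 h at 37 C; viability read as ATP content by CellTiter-Glo luminescence.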
TDP1 cell noCPT = qHTS for Inhibitors of human tyrosyl-DNA phosphodiesterase 1 (TDP1): qHTS in cells in absence of CPT | AID 686978, 2013 | Potency, µM (series often up to 46.2 µM), actives largely listed as inhibitors | hit rate 15% among 420,000 | DT40 Tdp1-/- hTDP1 cells, no CPT, ATP luminescence, 48 h; also: nearly all actives have a fitted effect of over 55% in size
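Chicken DT40 Tdp1-/- cells stably complemented with human TDP1 were seeded at 400 cells/well with DMSO in place of 20 nM camptothecin. After compound pinning, cells grew at least 48 hr at 37 °C; viability read by CellTiter-Glo luminescence.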
TGFb SMAD3 inh = qHTS for Inhibitors of TGF-b; HepG2 CAGA-GFP TGF-b/SMAD3 reporter, GFP fluorescence, 18 h; TGF-beta stimulated, 500 pg/mL final; Potency, µM (titrated, usually from 46.1 µM), actives largely listed as inhibitors; hit rate 1.2% among 410,000; also: nearly all actives have a fitted effect of over 65% in size
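GFP signal (ex488/em500-530) from TGF-beta-stimulated HEPG2 CAGA-GFP cells, 500 pg/mL final, 18 h at 37 degrees C in DMEM plus 1% FBS, normalized to unstimulated and DMSO-stimulated controls.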
ATXN viability = Viability Counterscreen for Primary qHTS for Inhibitors of ATXN expression; S2 cells (HEK-293 line with an ATXN2-luciferase reporter) viability, CellTiter-Fluor protease fluorescence, 24 h; Potency, µM (top dose mostly 56.7 µM), most hits filed as cytotoxic; hit rate 0.49% among 400,000; AID 651635, 2014; also: nearly all actives have a fitted effect of over 40% in size
HepG2 tox = qHTS for Inhibitors of TGF-b: Cytotox Counterscreen; HepG2 CAGA-GFP viability, ATP luminescence, 18 h; Potency, µM (series often up to 46.1 µM), usual class: cytotoxic; hit rate 0.76% among 410,000; AID 588856, 2011
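CellTiter-Glo luminescence gave cytotoxicity after 18 hours at 37 degrees C. The cells were HepG2 CAGA-GFP in 1% FBS DMEM, stimulated with 500 pg/mL TGF-beta after compound addition. %Activity was normalised to no-cell wells (complete cell-killing) and DMSO (no toxicity), and curves were fitted and classified.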
Hits are given with their value; . = inactive; ? = inconclusive; / = no result given; ! = not confirmed by another sample; [ ] = remark or other dose. Compounds with a hit are over-represented: about 17% of the library has one in this group of screens. Calls follow the shape of the dose curve; as a rule, active = well fitted curve in the direction sought with a large enough effect; inconclusive = small, poorly fitted or top-dose-only effect, or another doubt; inactive = no such curve, though single readings can be large; an effect the other way counts as inactive or inconclusive.

SMILES	ATXN2 expr inh	DT40 TDP1 CPT	TDP1 cell noCPT	TGFb SMAD3 inh	ATXN viability	HepG2 tox
COc1ccc2cc1Oc1ccc(cc1)CC1c3cc(c(OC)cc3CCN1C)Oc1c(OC)c(OC)cc3c1C(C2)N(C)CC3 (configuration not stated)	/	3.7µM	3.7µM	/	/	/
CCOC(=O)[C@]12Cc3cc(OC)ccc3[C@H]1N(C)C(=O)c1cc(OC)ccc12	?	?	16µM	/	14µM	/
CCOc1ccc(NC(=O)c2c(O)[nH]c(=O)[nH]c2=O)cc1	.	23µM	16µM	?	.	.
Cc1ccc(S(=O)(=O)c2nnn3c2nc(N2CCC(C(N)=O)CC2)c2cc(Cl)ccc23)cc1C	?	21µM	5.2µM	.	.	.
OCC1OC(n2cnc3cc(Cl)c(Cl)cc32)C(O)C1O (configuration not stated)	.	15µM!	?	?	.	.
CN(C)Cc1ccccc1OC(=O)N(C)C	.	.	.	.	.	.
CN(C)c1ccc(P(=O)(Nc2ccc([N+](=O)[O-])cc2)N2CCOCC2)c(NC(=O)c2cccs2)c1 (configuration not stated)	.	.	.	?	.	.
CCC(=NCc1ccco1)c1c(O)n(-c2ccccc2C)c(=O)[nH]c1=O	.	.	.	.	.	.
CCCCN1CCS(=O)(=O)N(Cc2ccccc2Br)CC(C(=O)OC)C1 (configuration not stated)	.	?	?	?	.	.
CC(C)(C)n1nnnc1C(CCc1ccccc1)N1CCC(n2c(=O)[nH]c3ccccc32)CC1 (configuration not stated)	?	13µM	13µM	?	?	.
COC(=O)c1cccc(N=Cc2c(O)n(Cc3ccc(F)cc3)c(=O)[nH]c2=O)c1	.	.	.	.	.	.
COC(=O)C1=C(c2ccc3ccccc3c2)C[C@@H]2CC[C@H]1N2C(=O)NC1CC1	.	15µM	9.2µM	?	.	.
CC(CC(C#N)(c1ccccc1)c1ccccc1)N1CCOCC1 (configuration not stated)	.	23µM	?	.	.	.
Cc1ccc(NC(=O)COc2ccc(-c3nn(C)c(=O)c4ccccc34)cc2)cc1	.	?	?	?	.	.
COc1ccc2c(C(=O)c3ccc(Cl)cc3)c(C)n(CC(=O)O)c2c1	.	.	.	/	.	/
CCCOC(=O)COc1cc(C)cc2oc(=O)c3c(c12)CCC3	.	.	.	.	?	.
Cc1nc2ccccc2c(=O)n1-c1ccc(C(=O)O)cc1	.	.	.	.	.	.
Cc1cccc(OP(=O)(NCc2ccccc2)Oc2cccc(C)c2)c1	?	?	26µM	?	?	.
Cc1ccc(Cl)cc1N1CCN(CCN)CC1	.	16µM	?	.	.	.
Cc1nnc(NC(=O)c2cccn(Cc3ccc(Cl)cc3)c2=O)s1	.	.	.	.	.	.
C[C@]12CC[C@H]3[C@@H](CC[C@@]45O[C@@H]4C(O)=C(C#N)C[C@]35C)[C@@H]1CC[C@@H]2O	/	.	?	/	/	/
CCCCn1c(C)c(C(=O)O)c2cc(OC)ccc21	.	.	.	.	.	.
Cc1cccc(-n2c(-c3ccc([N+](=O)[O-])cc3)nc3ccccc3c2=O)c1	.	?	8.2µM	.	?	.
CSCCC(c1nnnn1-c1c(C)cccc1C)N1CCC(n2c(=O)[nH]c3ccccc32)CC1 (configuration not stated)	.	26µM	18µM	.	?	.
NCC(CP(=O)(O)O)c1ccc(Cl)cc1 (configuration not stated)	/	.	.	/	/	/
SMILES	ATXN2 expr inh	DT40 TDP1 CPT	TDP1 cell noCPT	TGFb SMAD3 inh	ATXN viability	HepG2 tox
N#CC1c2ccccc2C=CN1C(=O)c1ccc(N(CCCl)CCCl)cc1 (configuration not stated)	/	23µM	18µM	.	.	.
CC12CC[C@H]3[C@@H](CCC4(O)C[C@H](O)CCC34/C=N/NC(=O)Cc3ccccc3)C1(O)CCC2C1=CC(=O)OC1 (some centres not stated)	?	.	.	.	.	.
NC(N)=Nc1ccc2[nH]c3c(c2c1)C[C@]1(O)[C@@H]2Cc4ccc(O)c5c4[C@]1(CCN2CC1CC1)[C@@H]3O5	/	.	?	/	/	/
Cc1cccc(NC(=O)N2CCCC2)c1	/	.	.	.	.	.
C=C1C(=O)O[C@H]2C[C@@H](C)[C@@H]3C=CC(=O)[C@@]3(C)C[C@H]12	6.3µM	1µM	0.65µM	4.5µM	?	7.9µM
CCOP(=O)(OCC)c1nc(-c2ccc(F)cc2)oc1NCc1ccccc1	.	?	.	.	/	.
COc1ccc(-c2nc3ccccc3c(=O)n2-c2ccc(OC)cc2)cc1	.	?	?	.	.	.
Cc1cccc(N2CCN(C(=O)C34CC5CC(CC(C5)C3)C4)CC2)c1C	.	?	?	.	.	.
COc1ccc(-n2c(-c3ccccc3Br)nc3ccccc3c2=O)cc1	.	?	21µM	.	?	.
COC(=O)C1=C(c2ccc3ccccc3c2)C[C@@H]2CC[C@H]1N2C(=O)NC1CCCCC1	.	?	16µM	.	?	.
C[C@H]([C@H](O)CCC(C)(C)O)[C@H]1CC[C@@]2(O)C3=CC(=O)[C@@H]4C[C@@H](O)[C@@H](O)C[C@]4(C)[C@@H]3CC[C@]12C	.	/	/	/	/	/
O=C(Nc1ccc2nc(-c3cccs3)c(-c3cccs3)nc2c1)N1CCCCC1	/	8.9µM	11µM	.	/	.
COC(=O)C1=C(c2ccc3ccccc3c2)C[C@@H]2CC[C@H]1N2C(=O)NCC1CC1	.	12µM	9.2µM	.	?	.
O=c1[nH]c2ccccc2n1C1CCN(C(c2nnnn2C2CCCC2)C2CC2)CC1 (configuration not stated)	.	?	?	.	?	.
CC(=O)O[C@H]1C[C@@H]2CC[C@@H]3[C@H](CC[C@]4(C)C(=O)CC[C@@H]34)[C@@]2(C)C[C@@H]1OC(C)=O	.	23µM	?	.	.	.
CC1=C(C(=O)OCCN(Cc2ccccc2)c2ccccc2)C(c2cccc([N+](=O)[O-])c2)C(P2(=O)OCC(C)(C)CO2)=C(C)N1 (configuration not stated)	/	?	?	/	.	/
O=c1c2ccccc2nc(-c2ccccc2)n1-c1ccccc1	/	?	8.2µM	?	?	.
COc1ccc(-c2ccc3c(c2)CN(C(=O)NC2CCCCC2)Cc2cnnn2-3)cc1	.	?	?	?	?	.
Cc1ccccc1Nc1c(-c2ccc(Br)cc2O)nc2sccn12	/	?	?	.	/	.
CCC(=O)O[C@@H]1C=C2CCC3C(CCC4(C)C3CC[C@@H]4OC(=O)CC)C2CC1 (some centres not stated)	.	/	/	/	.	/
